Data reported in PubChem BioAssay (Tox21).
“And” between values parts separate entries of the source, which are not always exact repeats. Identical values can stand only once. Records with an inconclusive call do not appear. The source made the active and inactive calls. Unless noted, calls come from the whole dose curve; as a rule, active = well fitted curve in the direction sought with a large enough effect in the repeat runs; inconclusive = weak or mixed curves; inactive = no such curve, though single readings can be large; an effect the other way counts as inactive or inconclusive.

Key:
[1] = molecular target: Androgen receptor (Homo sapiens) (UniProt P10275); test: qHTS assay to identify small molecule antagonists of the androgen receptor (AR) signaling pathway using the MDA cell line in the presence of 0.5 nM R1881 (AID 1259243); note: nearly all actives have a fitted effect of over 50% in size; note: potency is the fitted concentration of half-maximal effect
Summary of the method: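 We exposed MDA-kb2 cells to compounds under 0.5 nM R1881 stimulation for 16 hr at 37C and quantified MMTV-driven luciferase by luminescence.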

[2] = molecular target: Estrogen receptor (Homo sapiens) (UniProt P03372); test: qHTS assay to identify small molecule antagonists of the estrogen receptor alpha (ER-alpha) signaling pathway using the BG1 cell line in the presence of 0.1 nM 17-beta-estradiol (AID 1259244); note: nearly all actives have a fitted effect of over 50% in size; note: potency is the fitted concentration of half-maximal effect
Summary of the method: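 VM7Luc4E2; 4xERE-luciferase; 0.1 nM E2 final; 22 h co-incubation, 37C; ONE-Glo luminescence after 30 min at room temperature.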

[3] = qHTS assay to identify small molecule phospholipidosis (PLD) inducers (AID 1259344; active = well fitted curve in the direction sought with a large enough effect; an effect the other way counts as inactive or inconclusive)
Summary of the method: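 HepG2 cells, 900/well, treated with compound plus LipidTOX Red for 24 h at 37 C; amiodarone positive and DMSO negative controls. Fixed with paraformaldehyde/Hoechst, then high-content imaging scored LipidTOX pit count and integrated intensity per well and per cell.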

[4] = qHTS assay to identify small molecule HDAC inhibitors (AID 1259364); note: potency is the fitted concentration of half-maximal effect;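 note: wild-type HCT-116 cells with endogenous class I/II HDAC activity; nearly all actives have a fitted effect of over 45% in size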; for activity change, negative = inhibition: top concentration of the series differs between compounds
Summary of the method: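 Relative class I and II HDAC activity is taken from the luminogenic signal in HCT-116 cells, with compound exposure 2 hr and reagent development 30 min at room temperature.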

[5] = qHTS assay to identify small molecule HDAC inhibitors - cell viability counter screen (AID 1259365); note: nearly all actives have a fitted effect of over 50% in size; note: potency is the fitted concentration of half-maximal effect; for activity change, negative = cytotoxicity: series mostly up to about 92 µM
Summary of the method: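 Following a 2hr exposure of overnight-plated wild-type HCT-116 cells to DMSO-delivered compounds, CellTiter-Glo was added and luminescence recorded after 30min at room temperature.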

[6] = qHTS assay to identify small molecule agonists of the sonic hedgehog signaling (Shh) pathway - cell viability counter screen (AID 1259366); note: nearly all actives have a fitted effect of over 50% in size; note: potency is the fitted concentration of half-maximal effect
Summary of the method: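 After a 4hr attachment at 37C, NIH/3T3 cells bearing an integrated Gli1-driven luciferase reporter were dosed with compounds. Treatment lasted 24hr, with the final hour including CellTiter-Fluor for a fluorescence viability measurement.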

[7] = qHTS assay to identify small molecule agonists of the sonic hedgehog signaling (Shh) pathway (AID 1259368; calls by dose curve; note: nearly all actives have a fitted effect of over 15% in size; note: potency is the fitted concentration of half-maximal effect;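 for activity change: NIH/3T3-derived 3T3Gli1-Luc cells carrying a stable Gli1-driven firefly luciferase reporter; series mostly up to about 92 µM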)
Summary of the method: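 Mouse fibroblast (NIH/3T3) reporter cells with stably integrated Gli1-Luc were treated 24 hr with compound; firefly luciferase luminescence served as the read-out.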

[8] = qHTS assay to identify small molecule antagonists of the sonic hedgehog signaling (Shh) pathway (AID 1259369; calls by dose curve; note: nearly all actives have a fitted effect of over 45% in size; note: potency is the fitted concentration of half-maximal effect)
Summary of the method: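 Conditioned medium drives Shh signalling in 3T3Gli1-Luc cells; compounds in DMSO co-applied, 24hr at 37 C, then luciferase luminescence.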

[9] = qHTS assay to identify small molecule antagonists of the sonic hedgehog signaling (Shh) pathway - cell viability counter screen (AID 1259367); note: nearly all actives have a fitted effect of over 55% in size
Summary of the method: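 NIH/3T3-derived Gli1-Luc reporter cells, 2,000/well, plated 4 hr before compound addition, then stimulated with conditioned medium for 24 hr at 37C. Viability measured in the same wells by CellTiter-Fluor fluorescence, reagent added at 23 hr for 1 hr.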

[10] = molecular target: Estrogen receptor beta (Homo sapiens) (UniProt Q92731); test: qHTS assay to identify small molecule agonists of the estrogen receptor beta (ER-beta) signaling pathway (AID 1259377; active = well fitted activation curve with a large enough effect in the signal ratio in the repeat runs, not every such curve was filed as active; the % refers to the signal ratio)
Summary of the method: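 In HEK293T cells bearing a UAS-beta-lactamase reporter under ER-beta control, DMSO-delivered compounds were incubated for 16 hr at 37C. Activity was detected as fluorescence 2 hours after LiveBLAzer B/G FRET substrate addition.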
% is set by controls: 0 for no effect and ±100 for the full control effect.

Estrogen receptor beta (Homo sapiens), sequence (Q92731 whole entry, looked up): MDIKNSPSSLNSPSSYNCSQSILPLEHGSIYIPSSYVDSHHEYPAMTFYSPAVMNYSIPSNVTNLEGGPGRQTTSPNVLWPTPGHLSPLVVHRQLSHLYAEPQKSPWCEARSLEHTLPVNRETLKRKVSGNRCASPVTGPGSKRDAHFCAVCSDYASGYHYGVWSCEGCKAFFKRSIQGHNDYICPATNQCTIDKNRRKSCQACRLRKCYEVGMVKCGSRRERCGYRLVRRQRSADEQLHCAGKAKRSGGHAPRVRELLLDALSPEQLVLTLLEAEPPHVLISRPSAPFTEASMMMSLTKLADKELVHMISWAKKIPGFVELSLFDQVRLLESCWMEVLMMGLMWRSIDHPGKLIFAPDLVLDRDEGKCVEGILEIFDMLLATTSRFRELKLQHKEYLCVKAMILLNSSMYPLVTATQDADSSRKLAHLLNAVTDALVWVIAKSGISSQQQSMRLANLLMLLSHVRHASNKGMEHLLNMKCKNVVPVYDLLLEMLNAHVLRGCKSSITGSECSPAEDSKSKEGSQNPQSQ
Androgen receptor (Homo sapiens), sequence (P10275 whole entry, looked up): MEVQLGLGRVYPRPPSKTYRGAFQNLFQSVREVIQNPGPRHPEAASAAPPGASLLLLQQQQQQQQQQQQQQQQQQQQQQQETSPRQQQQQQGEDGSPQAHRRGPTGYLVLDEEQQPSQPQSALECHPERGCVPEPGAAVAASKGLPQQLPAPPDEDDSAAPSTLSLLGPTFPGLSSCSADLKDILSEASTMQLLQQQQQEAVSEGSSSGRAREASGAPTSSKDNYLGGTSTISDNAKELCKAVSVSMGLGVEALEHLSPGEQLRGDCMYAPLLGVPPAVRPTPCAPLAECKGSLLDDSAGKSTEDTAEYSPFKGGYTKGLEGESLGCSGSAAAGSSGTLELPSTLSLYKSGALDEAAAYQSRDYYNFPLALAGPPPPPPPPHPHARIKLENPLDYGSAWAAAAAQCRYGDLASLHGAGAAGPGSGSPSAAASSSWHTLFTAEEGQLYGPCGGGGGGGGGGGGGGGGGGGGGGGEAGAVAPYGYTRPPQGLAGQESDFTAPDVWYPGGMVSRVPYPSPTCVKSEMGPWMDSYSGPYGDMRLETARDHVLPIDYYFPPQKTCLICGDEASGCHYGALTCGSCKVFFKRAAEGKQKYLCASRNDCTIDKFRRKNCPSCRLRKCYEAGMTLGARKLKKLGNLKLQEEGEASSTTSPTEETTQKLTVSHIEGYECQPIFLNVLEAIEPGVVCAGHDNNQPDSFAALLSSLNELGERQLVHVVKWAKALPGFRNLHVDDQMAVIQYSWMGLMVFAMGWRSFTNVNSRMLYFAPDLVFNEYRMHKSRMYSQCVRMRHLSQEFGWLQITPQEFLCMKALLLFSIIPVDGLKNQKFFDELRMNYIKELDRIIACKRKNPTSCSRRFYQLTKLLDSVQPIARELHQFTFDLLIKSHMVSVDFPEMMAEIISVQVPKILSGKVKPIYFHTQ
Estrogen receptor (Homo sapiens), sequence (P03372 whole entry, looked up): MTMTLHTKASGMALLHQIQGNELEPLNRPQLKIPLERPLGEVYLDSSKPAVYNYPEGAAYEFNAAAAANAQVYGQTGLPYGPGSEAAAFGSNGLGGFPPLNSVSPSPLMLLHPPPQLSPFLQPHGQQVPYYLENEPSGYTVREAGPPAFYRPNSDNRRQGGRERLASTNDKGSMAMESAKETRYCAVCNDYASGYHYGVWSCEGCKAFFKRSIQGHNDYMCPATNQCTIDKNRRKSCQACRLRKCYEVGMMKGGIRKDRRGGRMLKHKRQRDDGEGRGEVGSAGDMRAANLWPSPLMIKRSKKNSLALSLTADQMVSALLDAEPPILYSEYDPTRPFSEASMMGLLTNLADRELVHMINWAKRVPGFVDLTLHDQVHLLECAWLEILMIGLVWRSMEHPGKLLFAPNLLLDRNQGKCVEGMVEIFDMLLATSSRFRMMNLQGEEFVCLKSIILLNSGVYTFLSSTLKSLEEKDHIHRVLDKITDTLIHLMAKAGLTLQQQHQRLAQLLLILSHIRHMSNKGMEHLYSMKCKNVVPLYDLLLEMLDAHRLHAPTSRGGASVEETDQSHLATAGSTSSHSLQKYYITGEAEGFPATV

CN(C)c1ccc(C(=C2C=CC(=[N+](C)C)C=C2)c2ccc(N(C)C)cc2)cc1
active: Potency [1] 1.53 µM and 3.44 µM and 1.88 µM | Potency [2] 1.71 µM and 3.86 µM and 3.35 µM | Potency [4] 9.64 µM and 8.63 µM and 11.9 µM | Potency [5] 13.6 µM and 27.3 µM and 11.9 µM | Potency [6] 9.64 µM and 30.6 µM and 13.3 µM | Potency [8] 1.53 µM and 864 nM and 3.35 µM
inactive: Potency [3] | Potency [7]

CCCCCCCCCCOC(=O)c1ccccc1C(=O)OCCCCCCCC
inactive: Potency [1] | Potency [2] | Potency [4] | Potency [5] | Potency [6] | Potency [9] | Potency [7] | Potency [8]

O=S(=O)(O)c1ccc(Nc2nc(Nc3ccc(/C=C/c4ccc(Nc5nc(Nc6ccc(S(=O)(=O)O)cc6)nc(N(CCO)CCO)n5)cc4S(=O)(=O)O)c(S(=O)(=O)O)c3)nc(N(CCO)CCO)n2)cc1
inactive: Potency [1] | Potency [2] | Potency [4] | Potency [6] | Potency [9] | Potency [7]

CNc1ccc([N+](=O)[O-])cc1
inactive: Potency [2] | Potency [4] | Potency [5] | Potency [9] | Potency [7] | Potency [8] | Potency [10]
active: Potency [1] 15.4 µM | Potency [6] 19.4 µM

CC(C)(C)NSc1nc2ccccc2s1
inactive: Potency [1] | Potency [2] | Potency [4] | Potency [5] | Potency [9] | Potency [7] | Potency [10]

Nc1cc(Cl)c(O)c(Cl)c1
inactive: Potency [1] | Potency [2] | Potency [5] | Potency [7]

Clc1sc(Cl)c(Cl)c1Cl
inactive: Potency [1] | Potency [2] | Potency [4] | Potency [5] | Potency [6] | Potency [9] | Potency [7] | Potency [8]

CCCCC(CC)CN1CN(CC(CC)CCCC)CC(C)(N)C1 (stereo not drawn)
active: Potency [1] 26.6 µM
inactive: Potency [2] | Potency [3] | Potency [4] | Potency [9] | Potency [7] | Potency [10]

CCOc1ccc2ccccc2c1C(=O)N[C@@H]1C(=O)N2[C@@H]1SC(C)(C)[C@@H]2C(=O)O
inactive: Potency [1] | Potency [2] | Potency [3] | Potency [4] | Potency [5] | Potency [9] | Potency [7] | Potency [8]

CN(C)Cc1ccccc1O
inactive: Potency [1] | Potency [2] | Potency [4] | Potency [5] | Potency [6] | Potency [9] | Potency [7] | Potency [8] | Potency [10]

CCN1C(=O)c2ccccc2C1Nc1ccc(OCCN2CCCCC2)cc1 (stereo not drawn)
active: Potency [8] 13.3 µM
inactive: Potency [1] | Potency [2] | PLD induction [3] 0.829% [at 7.66 µM] | Potency [4] | Potency [5] | Potency [6] | Potency [9] | Potency [7] | Potency [10]

NC(=S)NC(N)=S
inactive: Potency [1] | Potency [2] | Potency [4] | Potency [5] | Potency [6] | Potency [9] | Potency [7] | Potency [8]

CN(C)[C@@H](CCOc1cccc2ccccc12)c1ccccc1
active: Potency [1] 26.6 µM | Potency [8] 29.8 µM
inactive: Potency [2] | Potency [4] | Potency [5] | Potency [7] | Potency [10]

O=C(/C=C/c1ccccc1)OC/C=C/c1ccccc1
inactive: Potency [1] | Potency [2] | Potency [4] | Potency [7] | Potency [10]

C=Cc1ccccc1C=C
inactive: Potency [2] | Potency [4] | Potency [5] | Potency [6] | Potency [9] | Potency [7] | Potency [10]

COC(=O)c1ccccc1C
inactive: Potency [2] | Potency [4] | Potency [5] | Potency [6] | Potency [9] | Potency [7] | Potency [8]

OC/C=C/CO
inactive: Potency [2] | Potency [4] | Potency [5] | Potency [6] | Potency [9] | Potency [7] | Potency [8]

CC1(C)CCC[C@]2(C)[C@H]3CC(=O)O[C@]3(C)CC[C@@H]12
inactive: Potency [2] | Potency [4] | Potency [5] | Potency [6] | Potency [9] | Potency [7]

COc1ccc(-c2coc3cc(O)ccc3c2=O)cc1
inactive: Potency [2] | Potency [5] | Potency [6] | Potency [9]
active: Potency [4] 1.54 µM | Potency [7] 9.69 µM

CCCCNS(=O)(=O)c1ccc(C)cc1
inactive: Potency [2] | Potency [4] | Potency [5] | Potency [6] | Potency [9] | Potency [7] | Potency [8]

CC(C)(C)CC(C)(C)c1ccc(Nc2ccc(C(C)(C)CC(C)(C)C)cc2)cc1
inactive: activity change, negative = inhibition [2] -17.9% [at 8.39 µM] | activity change, negative = inhibition [4] -1.65% [at 8.39 µM] | activity change, negative = cytotoxicity [5] 2.64% [at 8.39 µM] | viability change, negative = cytotoxic [6] 3.57% [at 8.39 µM] | viability change, negative = cytotoxic [9] -1.41% [at 8.39 µM] | activity change [7] -0.648% [at 8.39 µM, hits give high values] | activity change, negative = inhibition [8] -12.5% [at 8.39 µM]

O=[N+]([O-])c1cccc(C(F)(F)F)c1
inactive: Potency [2] | Potency [4] | Potency [5] | Potency [6] | Potency [9] | Potency [7] | Potency [10]

CCCCCCCCCCCC(=O)OCC(C)OC(=O)CCCCC(=O)O (stereo not drawn)
inactive: Potency [2] | Potency [4] | Potency [5] | Potency [6] | Potency [9] | Potency [7] | Potency [8]

O=C1c2ccccc2C(=O)N1SC1CCCCC1
inactive: Potency [4] | Potency [5] | Potency [9] | Potency [7]
active: Potency [2] 61.1 µM | Potency [6] 30.6 µM

OC12N=C(c3ccccc3)SC1Cc1cc(Cl)ccc12 (stereo not drawn)
active: Potency [4] 27.3 µM | Potency [7] 2.73 µM
inactive: Potency [2] | Potency [5] | Potency [6] | Potency [9] | Potency [10]
